High-throughput results from PubChem.
HTR5A ag = HTR5A agonism, opioid heterodimer counter-screen | P47898 | HTR5A agonist assay, luminescence, cell-based | activation, % at 9.3 µM | 340,000 compounds, 0.61% hits; in the data active = activation mostly above about 9.5%, no sharp cut-off; inactive = mostly below about 7.6%
OPRM1-OPRD1 inv = inverse agonist of human OPRM1-OPRD1 heterodimerization. P35372+P41143. cell-based MOR-DOR heterodimer luminescence, inverse agonism. inhibition, % at 9.3 µM. 340,000 compounds, 0.21% hits. AID 504357; in the data active = inhibition above about 22%, passing the limit was not always enough
Target sequence (P35372 whole entry, looked up): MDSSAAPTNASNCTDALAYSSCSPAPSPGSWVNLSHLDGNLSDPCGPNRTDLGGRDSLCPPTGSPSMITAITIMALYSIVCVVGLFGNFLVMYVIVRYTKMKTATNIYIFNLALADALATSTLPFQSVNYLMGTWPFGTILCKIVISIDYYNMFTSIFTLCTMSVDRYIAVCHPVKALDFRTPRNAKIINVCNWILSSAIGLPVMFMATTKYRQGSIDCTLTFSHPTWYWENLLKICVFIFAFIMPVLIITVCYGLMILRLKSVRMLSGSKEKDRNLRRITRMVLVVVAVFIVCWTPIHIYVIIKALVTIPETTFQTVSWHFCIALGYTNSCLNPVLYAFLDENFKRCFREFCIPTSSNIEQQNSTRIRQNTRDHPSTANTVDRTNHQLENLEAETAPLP
Target sequence (P41143 whole entry, looked up): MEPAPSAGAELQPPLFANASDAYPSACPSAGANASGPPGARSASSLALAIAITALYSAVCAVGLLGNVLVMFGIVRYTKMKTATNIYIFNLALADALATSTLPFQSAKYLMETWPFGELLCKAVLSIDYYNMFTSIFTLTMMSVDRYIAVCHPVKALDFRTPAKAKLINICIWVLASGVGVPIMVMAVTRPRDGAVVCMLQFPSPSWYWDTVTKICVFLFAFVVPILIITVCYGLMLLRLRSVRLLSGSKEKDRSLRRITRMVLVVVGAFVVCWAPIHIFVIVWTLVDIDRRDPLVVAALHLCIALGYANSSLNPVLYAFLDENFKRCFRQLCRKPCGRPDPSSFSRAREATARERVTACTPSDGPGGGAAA
MsrA inhibitor = inhibits bovine methionine sulfoxide reductase A; purified bovine MsrA, absorbance read-out; inhibition, % at 15.5 µM; 360,000 compounds, 0.75% hits; AID 651718; in the data active = inhibition above about 4.5%
bovine MsrA act = activates bovine MsrA enzyme; activation, % at 10.6 µM; 360,000 compounds, 0.3% hits; AID 602163; purified bovine MsrA, absorbance read-out; in the data active = activation above about 7.5%
OPRM1-OPRD1 ag = agonists of human mu-delta opioid receptor heterodimerization. P35372+P41143. cells, OPRM1-OPRD1 heterodimerization, luminescence. activation, % at 9.3 µM. 340,000 compounds, 0.3% hits. AID 504326; in the data active = activation above about 18%
HTR5A inv ctr = inverse agonist of human HTR5A in OPRM1-OPRD1 counter-screen | P47898 | inhibition, % at 9.3 µM | AID 504634 | HTR5A cell line, luminescence, inverse agonism | 340,000 compounds, 0.083% hits; in the data active = inhibition mostly above about 23%, no sharp cut-off; inactive = mostly below about 18%
A number is an active result; i = inactive; nt = no result shown. An excerpt weighted towards active compounds, which were near 1.9% of everything screened.

SMILES	HTR5A ag	OPRM1-OPRD1 inv	MsrA inhibitor	bovine MsrA act	OPRM1-OPRD1 ag	HTR5A inv ctr
CCOC(=O)c1nnn(-c2nonc2N)c1CSc1ccccc1	i	i	i	i	i	i
OC(c1ccccc1)(c1ccccc1)C1CCN(CCCOc2ccc(-c3ccc(F)cc3F)cc2)CC1	nt	nt	i	nt	nt	nt
CCOC(=O)C1=C(COC(=O)c2ccc([N+](=O)[O-])s2)NC(=O)NC1C (stereo not given)	i	i	i	19	i	i
CCOC(=O)C(C)Oc1cccc2c(=O)n(CC(=O)NCc3ccc4c(c3)OCO4)ccc12 (stereo not given)	12	i	i	i	i	i
O=C(N[C@H](Cc1ccccc1)C(=O)NCc1ccc2c(c1)OCO2)[C@H]1O[C@@H](n2ccc(=O)[nH]c2=O)[C@H](O)[C@@H]1O	nt	nt	i	nt	nt	nt
CCOC(=O)C1CCN(C2=NC(=O)/C(=C/c3ccc(Cl)cc3)S2)CC1	i	i	4.7	i	i	i
O=[N+]([O-])c1ccc2[nH]ncc2c1	12	i	i	i	i	i
O=C1C=CC(=O)N1c1ccc(OC(F)F)cc1	i	i	47	i	i	i
Oc1ccc(/C=N/Nc2cc(N3CCCC3)nc(N3CCCC3)n2)cc1	i	i	i	i	i	i
C(=C1c2ccccc2-c2ccccc21)c1ccncc1	8.9	i	i	i	i	i
COc1cccc(C=NNc2nc3ccccc3s2)c1OC	9.7	i	i	i	i	i
O=C(Nc1ccc(Cl)c(Cl)c1)N[C@@H]1CC[C@@H](CCn2cc(C3CCCCC3)nn2)O[C@@H]1CO	nt	nt	i	nt	nt	nt
O=C(NCC(c1ccc(F)cc1)N1CCOCC1)c1ccccc1F (stereo not given)	12	i	i	i	i	i
Cc1c(NC(=S)N/N=C/c2ccc(O)cc2)c(=O)n(-c2ccccc2)n1C	i	i	4.8	i	i	i
CC(C)(C)C(=O)NC(=S)NNC(=O)c1ccc(-c2ccccc2)cc1	i	30	nt	i	i	87
CC(C)N(CC(N)=O)C(=O)c1sc2cc(F)ccc2c1Cl	13	i	i	i	i	i
Cc1c(CC(=O)NCC(=O)O)c(=O)oc2cc3c(cc12)CCC(C)(C)O3	i	i	4.6	i	i	i
CCC1Nc2ncnc(N3CCN(c4ccccn4)CC3)c2N(Cc2ccc(Br)cc2)C1=O (stereo not given)	i	86	i	i	i	80
C[C@H](CO)N1C[C@H](C)[C@H](CN(C)C(=O)NC2CCCCC2)OCc2cnnn2CCCC1=O	nt	nt	i	nt	nt	nt
COc1ccc2c(c1)Sc1ccccc1N2CCN(C)C	i	i	nt	i	19	i
COC(=O)NNC(=O)c1ccc(Cl)cc1Cl	i	i	i	i	i	i
CCC12CC1(C(=O)OC)C(=O)N1CCc3c([nH]c4ccccc34)C12 (stereo not given)	nt	nt	nt	i	nt	nt
COC(=O)C1=C(C)N(Cc2ccccc2C(F)(F)F)C(=NCc2ccc(C(F)(F)F)cc2)NC1c1ccc(Cl)cc1 (stereo not given)	nt	nt	i	nt	nt	nt
COc1ccc2c(C#CCCO)c(-c3ccc(S(C)(=O)=O)cc3)sc2c1	13	i	i	i	i	i
Oc1cccc(C(O)CNCc2ccc(OCc3ccc(Cl)cc3Cl)cc2)c1 (stereo not given)	12	i	i	i	i	i
SMILES	HTR5A ag	OPRM1-OPRD1 inv	MsrA inhibitor	bovine MsrA act	OPRM1-OPRD1 ag	HTR5A inv ctr
Fc1ccc(-n2cc(-c3ccccc3)c3c(NN4CCOCC4)ncnc32)cc1	i	34	i	i	i	46
CC(/C=C/c1ccc(C)o1)=C\C(=O)O	i	i	i	20	i	i
O=C(O)CCC(=O)N1CCN(c2ccc(C(=O)c3ccc(F)cc3)cc2)CC1	i	i	4.7	i	i	i
CCOc1ccc(C=NC23CN4CN(CN(C4)C2)C3)cc1	i	i	i	i	i	i
COC(=O)c1cc(C)nc2c1C(=O)C(=O)C=C2N1CCOCC1	i	i	i	i	26	i
COc1cc2c(cc1OC)[C@@H](NC(=O)c1ccncc1)[C@H](C)[C@H]2c1ccccc1	nt	nt	i	nt	nt	nt
O=S(=O)(Nc1ccc2c3c(cccc13)CC2)c1ccc(F)cc1	i	i	i	i	i	i
CCOCc1c(C(=O)Nc2cc(OCC)c(N3CCOCC3)cc2OCC)oc2ccccc12	i	i	i	i	i	i
C=CCNC(=S)N1C[C@H]2CON(C)[C@H]2C[C@H]1c1ccccc1Br	nt	nt	i	nt	nt	nt
CC1(C)Cc2c(c(N3CCOCC3)nc3snc(NC(=O)c4ccccc4)c23)CO1	12	i	i	i	i	i
C[C@@H]1CN(c2ccc(N3CCNC[C@H]3C)cc2C#N)CCN1Cc1ccccc1	nt	nt	i	nt	nt	nt
O=C(Nc1ccccc1)C(Cl)C(=O)c1ccccc1 (stereo not given)	i	96	i	i	i	51
